According to PubChem BioAssay (NCATS):
Values joined by “and” are separate entries in the source; they are usually repeats but may differ in a detail not shown here. Identical values can stand only once. Inconclusive results are not listed. A call without a number means that no potency is given here. Active and inactive are the calls of the source. Unless noted, calls come from the whole dose curve; as a rule, active = well fitted curve in the direction sought with a large enough effect; inconclusive = small, poorly fitted or top-dose-only effect, or another doubt; inactive = no such curve, though single readings can be large; an effect the other way counts as inactive or inconclusive.

Columns and labels:
[1] = Cell Viability - LYMP2-024 (AID 988); note: nearly all actives have a fitted effect of over 60% in size
Method in brief: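 qHTS cytotoxicity, human lymphoblastoid line, complete medium; 24 h cpd treatment, 37 C; CellTiter-Glo ATP luminescence readout; tetraoctylammonium bromide positive control; AC50 via Hill fit.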

[2] = Cell Viability - LYMP2-026 (AID 989);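 note: cells exposed to compound for 24 h at 37 °C; nearly all actives have a fitted effect of over 50% in size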
Method in brief: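 Cells are seeded at 2500 per well and held 5 hr at 37 C. Compounds are added in concentration series for 24 hr, then CellTiter-Glo reagent is applied and luminescence read.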

[3] = Cell Viability - LYMP1-002 - Assay at 24 hr (AID 993); note: potency is the fitted concentration of half-maximal effect
Method in brief: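 Acute toxicity is measured as concentration-dependent loss of cellular ATP in a human lymphoblastoid line (Coriell LYMP1-002) after 24 h treatment in complete medium. ATP is quantified by luciferase luminescence and AC50 derived by Hill modelling.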

[4] = Cell Viability - LYMP1-002 - Assay at 40 hr (AID 994); note: nearly all actives have a fitted effect of over 60% in size
Method in brief: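 Cells are plated at 2500 per well and rested 5 hr at 37 C. Compounds are added and incubated 40 hr at 37 C. CellTiter-Glo reagent is added for 30 min at room temperature before luminescence is read.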

[5] = qHTS Assay for Lipid Storage Modulators (AID 1519; calls by dose curve); conditions: Drosophila S3 cells, BODIPY lipid droplet/cell ratio, laser cytometry, cells loaded with oleic acid
Method in brief: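 Cells seeded at 5,000 per well were treated with compounds over a concentration series and loaded with oleic acid (400 uM, as added). Lipid droplet fluorescence (488 nm excitation, 500-530 nm channel) was read by laser-scanning cytometry and normalized to 20 uM Triacsin C.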

[6] = biological target: Alpha-galactosidase A (Homo sapiens) (UniProt P06280); assay: Counterscreen for Glucocerebrosidase Inhibitors: qHTS Assay for Human alpha-Galactosidase at pH 4.5 (AID 992)
Chain of Alpha-galactosidase A (Homo sapiens) (P06280 whole entry, looked up): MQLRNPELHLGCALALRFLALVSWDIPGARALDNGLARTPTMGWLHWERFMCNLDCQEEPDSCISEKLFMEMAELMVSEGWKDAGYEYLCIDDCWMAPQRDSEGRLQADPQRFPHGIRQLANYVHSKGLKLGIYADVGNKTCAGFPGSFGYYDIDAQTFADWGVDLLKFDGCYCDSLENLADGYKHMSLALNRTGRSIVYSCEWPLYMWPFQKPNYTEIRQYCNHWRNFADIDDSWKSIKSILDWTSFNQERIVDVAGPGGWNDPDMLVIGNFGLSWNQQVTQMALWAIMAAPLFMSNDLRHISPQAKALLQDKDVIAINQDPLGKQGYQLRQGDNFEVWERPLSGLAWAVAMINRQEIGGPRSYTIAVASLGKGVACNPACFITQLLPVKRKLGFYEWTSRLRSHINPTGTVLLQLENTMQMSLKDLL
Method in brief: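 Each compound is preincubated briefly with 2 nM enzyme before substrate addition (80 uM); plates then sit 20 min at ambient temperature, are quenched with 1M NaOH/1M glycine, and read fluorometrically.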

[7] = biological target: alpha-glucosidase (Oryza sativa, rice) (UniProt Q653V4); assay: Counterscreen for Glucocerebrosidase Inhibitors: qHTS Assay for Rice alpha-Glucosidase at pH 5.0 (AID 997)
Method in brief: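 Endpoint fluorogenic assay at pH 5.0: compounds (0.7 nM to 77 uM) titrated against 4 nM rice enzyme and 400 uM 4-MU-alpha-glucoside for 20 min at room temperature; NaOH/glycine stop, read ex 365/em 440 nm, Hill-fitted AC50.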

[8] = biological target: Alpha-galactosidase (Coffea arabica) (UniProt Q42656); assay: Counterscreen for Glucocerebrosidase Inhibitors: qHTS Assay for Coffee Bean alpha-Galactosidase at pH 5.9 (AID 998)
Chain of Alpha-galactosidase (Coffea arabica) (Q42656 whole entry, looked up): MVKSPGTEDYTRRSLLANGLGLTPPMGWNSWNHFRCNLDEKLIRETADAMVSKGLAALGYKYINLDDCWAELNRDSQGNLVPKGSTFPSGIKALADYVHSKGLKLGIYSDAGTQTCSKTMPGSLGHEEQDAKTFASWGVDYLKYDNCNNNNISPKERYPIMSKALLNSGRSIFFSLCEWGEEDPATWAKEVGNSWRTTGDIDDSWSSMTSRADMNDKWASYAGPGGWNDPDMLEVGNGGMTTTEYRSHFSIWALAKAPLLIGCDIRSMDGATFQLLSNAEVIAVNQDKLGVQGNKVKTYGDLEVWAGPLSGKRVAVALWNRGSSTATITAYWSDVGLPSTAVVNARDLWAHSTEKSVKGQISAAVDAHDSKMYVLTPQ
Method in brief: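 Fluorogenic 4-MU substrate hydrolysis, 80 uM substrate and 2 nM coffee bean alpha-galactosidase, pH 5.9 citrate buffer, 20 min at room temperature, then NaOH/glycine stop. Titration 0.7 nM–77 uM, normalized to no-enzyme and enzyme controls, AC50 via Hill equation.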

[9] = Validation of Assay for Modulators of Lamin A Splicing (AID 1459; active = well fitted curve in the direction sought with a large enough effect in the signal ratio; the % refers to the signal ratio;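 note: cells exposed to compound for two days before reading; ratio rise marks activators and ratio drop marks inhibitors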)
Method in brief: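 Readout: ratio of GFP (500-530 nm) to RFP (575-640 nm) total object intensity by 488 nm laser-scanning cytometry after 48 hrs. Cells were HeLa S3 clones carrying lamin A-EGFP minigene plus DsRed2 viability reporter; vehicle 0.5% DMSO final.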

[10] = biological target: DNA repair nuclease/redox regulator APEX1 (Homo sapiens) (UniProt P27695); assay: qHTS Validation Assay for Inhibitors of the Human Apurinic/apyrimidinic Endonuclease 1 (APE1) (AID 1705;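 note: TAMRA fluorescence gain over two minutes as APE1 cuts a quenched THF abasic duplex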)
Chain of DNA repair nuclease/redox regulator APEX1 (Homo sapiens) (P27695 whole entry, looked up): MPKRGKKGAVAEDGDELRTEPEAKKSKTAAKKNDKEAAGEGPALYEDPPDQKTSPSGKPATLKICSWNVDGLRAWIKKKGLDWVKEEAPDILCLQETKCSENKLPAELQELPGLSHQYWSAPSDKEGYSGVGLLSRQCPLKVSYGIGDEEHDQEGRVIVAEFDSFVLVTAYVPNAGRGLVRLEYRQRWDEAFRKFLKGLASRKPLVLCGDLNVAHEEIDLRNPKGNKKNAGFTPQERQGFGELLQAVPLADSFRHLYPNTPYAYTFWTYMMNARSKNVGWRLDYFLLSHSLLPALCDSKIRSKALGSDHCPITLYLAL
Method in brief: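 Read-out: TAMRA fluorescence (525 nm ex, 598 nm em) from cleavage of a quenched THF abasic-site duplex, 50 nM final; activity taken as intensity change between third and first of three reads 60 s apart.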

[11] = biological target: Endonuclease 4 (Escherichia coli (strain K12)) (UniProt P0A6C1); assay: Counterscreen for APE1 Inhibitors: qHTS Validation Assay for Inhibitors of Endonuclease IV (AID 1708)
Method in brief: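 Incision of a double-stranded 50 nM TAMRA/BHQ-2 abasic substrate was followed kinetically (525/598 nm, reads every 60 s) after 15 min enzyme–compound preincubation with 2 nM EndoIV in pH 7.5 Tris buffer with MgCl2, DTT and Tween-20; concentration-response format.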

[12] = measured here: cell count channel max response
[13] = measured here: lipid channel max response

## Nc1ccccc1
[1]
  outcome: inactive
[2]
  outcome: inactive
[3]
  Potency: inactive
[4]
  Potency: inactive

## Cc1ncsc1CCCl
[5]; at 57.5 µM (top of the series)
  activity change, negative = inhibition: 4.7% (inactive)
[5]; [12]
  max response: 0.112%
[5]; [13]
  max response: 4.95%

## O=C(CCCN1CCC2(CC1)C(=O)NCN2c1ccccc1)c1ccc(F)cc1
[6]
  outcome: inactive
[7]
  outcome: inactive
[8]
  outcome: inactive
[9]
  outcome: inactive
[5]; at 25.7 µM (top of the series)
  activity change, negative = inhibition: -0.907% (inactive)
[5]; at 57.5 µM (top of the series)
  activity change, negative = inhibition: 7.99% (inactive)
[5]; [12]
  max response: -5.72% and 5.19%
[5]; [13]
  max response: -10.3% and 17.9%
[10]
  Potency: inactive
[11]
  outcome: inactive

## C[C@]1(O)CC[C@H]2[C@@H]3CCC4=CC(=O)CC[C@]4(C)[C@@]3(F)[C@@H](O)C[C@@]21C
[1]
  outcome: inactive
[2]
  outcome: inactive
[3]
  Potency: inactive
[4]
  Potency: inactive

## CN1CCN(CCC=C2c3ccccc3Sc3ccc(S(=O)(=O)N(C)C)cc32)CC1
[8]
  outcome: inactive

## CC(=O)OCC(=O)[C@@]1(O)CC[C@H]2[C@@H]3CCC4=CC(=O)CC[C@]4(C)[C@H]3C(=O)C[C@@]21C
[8]
  outcome: inactive

## Cc1scc2c1N(C(=O)CN1CCN(C)CC1)c1ccccc1NC2=O
[8]
  outcome: inactive

## CC(C)C(=O)c1c(C(C)C)nn2ccccc12
[8]
  outcome: inactive

## CNCCCC12CCC(c3ccccc31)c1ccccc12
[8]
  outcome: inactive

## Clc1cccc(Cl)c1NC1=NCCN1
[8]
  outcome: inactive

## C[C@H](CS)C(=O)N1CCC[C@H]1C(=O)O
[8]
  outcome: inactive

## CCCC(C)(COC(N)=O)COC(N)=O
[1]
  outcome: inactive
[2]
  outcome: inactive
[3]
  Potency: inactive
[4]
  Potency: inactive

## O=c1[nH]cnc2[nH]ncc12
[8]
  outcome: inactive

## COc1ccc2cc([C@H](C)C(=O)O)ccc2c1
[8]
  outcome: inactive

## Nc1nc2ccc(OC(F)(F)F)cc2s1
[8]
  outcome: inactive

## Clc1ccc(C(c2ccc(Cl)cc2)C(Cl)(Cl)Cl)cc1
[1]
  outcome: inactive
[2]
  outcome: inactive
[3]
  Potency: 50.1 µM (active)
[4]
  Potency: inactive
